Where “and” joins values, the source holds several entries; their conditions need not be identical. Identical values can stand only once. Among all 5,500 compounds or so, about 2,000 (36%) were called active. Not shown: some 18% with an inconclusive outcome. No stated cut-off is given here; in the data, active means normalized growth mostly below about 0.91 (no sharp cut-off); inconclusive means no clear call, values can overlap the other calls; inactive means mostly above about 0.92. Some of the results follow.
Assay: chemical genetic growth profiling, strain panel (AID 1159580);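 further: tested at 20 µM; growth read once vehicle control cultures reached saturation at 30 °C; 1 = growth at the plate median or of vehicle wells; lower values mean less growth of the strain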
Conditions: growth OD

Measured: normalized growth

NS(=O)(=O)c1cc2c(cc1Cl)NC=NS2(=O)=O
inactive: S. cerevisiae deletion strains, locus YJR075W, strain HOC1, active compounds read low 1.02 | S. cerevisiae deletion strains, locus YKL009W, strain mrt4, active compounds read low 1.02 | S. cerevisiae deletion strains, locus YKL068W, active compounds read low 0.998 | S. cerevisiae deletion strains, locus YKL085W, strain MDH1 (second series), active compounds read low 0.998 | S. cerevisiae deletion strains, locus YKL085W, strain MDH1, active compounds read low 0.998 | S. cerevisiae deletion strains, locus YKL160W, strain elf1, active compounds read low 1.01 | S. cerevisiae deletion strains, locus YKL190W, strain CNB1, active compounds read low 1.01 | S. cerevisiae deletion strains, locus YKR001C, strain vps1, active compounds read low 0.988 | S. cerevisiae deletion strains, locus YKR026C, strain gcn3, active compounds read low 0.98 | S. cerevisiae deletion strains, locus YKR091W, strain srl3, active compounds read low 1.01 | S. cerevisiae deletion strains, locus YLL001W, strain dnm1, active compounds read low 1.01 | S. cerevisiae deletion strains, locus YLL026W, active compounds read low 0.99 | S. cerevisiae deletion strains, locus YLL041C, strain sdh2, active compounds read low 1 | S. cerevisiae deletion strains, locus YLR027C, strain aat2, active compounds read low 1.01 | S. cerevisiae deletion strains, locus YLR039C, strain RIC1, active compounds read low 1.02 | S. cerevisiae deletion strains, locus YLR058C, strain SHM2, active compounds read low 1.01 | S. cerevisiae deletion strains, locus YLR102C, strain apc9, active compounds read low 0.99 | S. cerevisiae deletion strains, locus YLR113W, strain HOG1, active compounds read low 0.939 | S. cerevisiae deletion strains, locus YLR221C, strain rsa3, active compounds read low 0.994 | S. cerevisiae deletion strains, locus YLR258W, strain gsy2, active compounds read low 1.01 | S. cerevisiae deletion strains, locus YLR262C, strain YPT6 (second series), active compounds read low 1 | S. cerevisiae deletion strains, locus YLR262C, strain YPT6, active compounds read low 1.02 | S. cerevisiae deletion strains, locus YLR268W, strain sec22, active compounds read low 0.996 | S. cerevisiae deletion strains, locus YLR320W, strain mms22, active compounds read low 0.988 | S. cerevisiae deletion strains, locus YLR330W, strain CHS5, active compounds read low 1.01 | S. cerevisiae deletion strains, locus YLR342W, strain FKS1 (second series), active compounds read low 1.02 | S. cerevisiae deletion strains, locus YLR342W, strain FKS1, active compounds read low 0.999 | S. cerevisiae deletion strains, locus YLR357W, strain rsc2, active compounds read low 0.985 | S. cerevisiae deletion strains, locus YLR370C, strain arc18, active compounds read low 1 | S. cerevisiae deletion strains, locus YLR371W, strain rom2, active compounds read low 0.997 | S. cerevisiae deletion strains, locus YLR384C, strain iki3, active compounds read low 1.01 | S. cerevisiae deletion strains, locus YLR418C, strain cdc73, active compounds read low 1.02 | S. cerevisiae deletion strains, locus YML016C, strain PPZ1, active compounds read low 1 | S. cerevisiae deletion strains, locus YML032C, strain rad52, active compounds read low 0.982 | S. cerevisiae deletion strains, locus YML120C, strain ndi1, active compounds read low 0.994 | S. cerevisiae deletion strains, locus YML124C, strain tub3, active compounds read low 0.996 | S. cerevisiae deletion strains, locus YMR058W, strain fet3, active compounds read low 1 | S. cerevisiae deletion strains, locus YMR078C, strain ctf18, active compounds read low 0.984 | S. cerevisiae deletion strains, locus YMR125W, strain sto1, active compounds read low 0.998 | S. cerevisiae deletion strains, locus YMR129W, active compounds read low 1 | S. cerevisiae deletion strains, locus YMR205C, strain PFK2, active compounds read low 1 | S. cerevisiae deletion strains, locus YMR223W, strain ubp8, active compounds read low 1 | S. cerevisiae deletion strains, locus YMR231W, strain pep5, active compounds read low 0.999 | S. cerevisiae deletion strains, locus YMR263W, strain SAP30, active compounds read low 1.02 and 0.996 | S. cerevisiae deletion strains, locus YMR307W, strain GAS1, active compounds read low 0.978 and 1.01 | S. cerevisiae deletion strains, locus YNL067W, strain RPL9B, active compounds read low 1.01 | S. cerevisiae deletion strains, locus YNL071W, strain lat1, active compounds read low 0.999 | S. cerevisiae deletion strains, locus YNL128W, strain TEP1, active compounds read low 1.02 | S. cerevisiae deletion strains, locus YNL153C, strain GIM3, active compounds read low 1.02 | S. cerevisiae deletion strains, locus YNL175C, strain NOP13, active compounds read low 0.975 | S. cerevisiae deletion strains, locus YNL183C, strain NPR1, active compounds read low 0.907 | S. cerevisiae deletion strains, locus YNL197C, strain WHI3, active compounds read low 0.969 | S. cerevisiae deletion strains, locus YNL209W, strain ssb2, active compounds read low 1.01 | S. cerevisiae deletion strains, locus YNL224C, strain SQS1, active compounds read low 0.987 | S. cerevisiae deletion strains, locus YNL233W, strain BNI4, active compounds read low 1.02 | S. cerevisiae deletion strains, locus YNL248C, strain rpa49, active compounds read low 1.04 | S. cerevisiae deletion strains, locus YNL250W, strain rad50, active compounds read low 0.989 | S. cerevisiae deletion strains, locus YNL271C, strain bni1, active compounds read low 0.982 | S. cerevisiae deletion strains, locus YNL298W, strain CLA4, active compounds read low 1 | S. cerevisiae deletion strains, locus YNL307C, strain MCK1, active compounds read low 1.01 | S. cerevisiae deletion strains, locus YNL322C, strain KRE1 (second series), active compounds read low 1.01 | S. cerevisiae deletion strains, locus YNL322C, strain KRE1, active compounds read low 1.01 | S. cerevisiae deletion strains, locus YNR049C, strain mso1, active compounds read low 1.01 | S. cerevisiae deletion strains, locus YNR052C, strain pop2, active compounds read low 0.996 | S. cerevisiae deletion strains, locus YOL006C, strain TOP1, active compounds read low 1.05 | S. cerevisiae deletion strains, locus YOL012C, strain htz1 0.596 | S. cerevisiae deletion strains, locus YOL147C, strain pex11, active compounds read low 1 | S. cerevisiae deletion strains, locus YOR001W, strain rrp6, active compounds read low 1.02 | S. cerevisiae deletion strains, locus YOR061W, strain CKA2, active compounds read low 1.01 | S. cerevisiae deletion strains, locus YOR069W, strain VPS5, active compounds read low 1 | S. cerevisiae deletion strains, locus YOR070C, strain gyp1, active compounds read low 1.01 | S. cerevisiae deletion strains, locus YOR080W, strain dia2, active compounds read low 0.986 | S. cerevisiae deletion strains, locus YOR083W, strain WHI5 (second series), active compounds read low 0.968 | S. cerevisiae deletion strains, locus YOR083W, strain WHI5, active compounds read low 0.989 | S. cerevisiae deletion strains, locus YOR106W, strain vam3, active compounds read low 1 | S. cerevisiae deletion strains, locus YOR136W, strain idh2, active compounds read low 0.999 | S. cerevisiae deletion strains, locus YOR144C, strain elg1, active compounds read low 0.998 | S. cerevisiae deletion strains, locus YOR184W, strain ser1, active compounds read low 1 | S. cerevisiae deletion strains, locus YOR231W, strain MKK1, active compounds read low 0.979 | S. cerevisiae deletion strains, locus YOR265W, strain rbl2, active compounds read low 1 | S. cerevisiae deletion strains, locus YOR270C, strain vph1, active compounds read low 1.02 | S. cerevisiae deletion strains, locus YOR290C, strain snf2, active compounds read low 0.996 | S. cerevisiae deletion strains, locus YOR316C, strain cot1, active compounds read low 1 | S. cerevisiae deletion strains, locus YPL051W, strain arl3, active compounds read low 1 | S. cerevisiae deletion strains, locus YPL055C, strain LGE1, active compounds read low 1.04 and 0.991 | S. cerevisiae deletion strains, locus YPL078C, strain atp4, active compounds read low 1 | S. cerevisiae deletion strains, locus YPL106C, strain sse1, active compounds read low 1.01 | S. cerevisiae deletion strains, locus YPL240C, strain hsp82, active compounds read low 1 | S. cerevisiae deletion strains, locus YPL241C, strain CIN2, active compounds read low 1.01 | S. cerevisiae deletion strains, locus YPL256C, strain CLN2, active compounds read low 0.932 | S. cerevisiae deletion strains, locus YPR119W, strain clb2, active compounds read low 0.997 | S. cerevisiae deletion strains, locus YPR141C, strain kar3, active compounds read low 0.997 | S. cerevisiae deletion strains, locus YPR163C, strain tif3, active compounds read low 0.998 | S. cerevisiae deletion strains, locus YPR167C, strain met16, active compounds read low 1 | S. cerevisiae deletion strains, strain wtn01, active compounds read low 1 | S. cerevisiae strains, strain wild type, active compounds read low 1.02
